High-throughput results deposited in PubChem by Broad Institute.
IDE exosite FP: exo-site inhibitors of human IDE, primary screen, biochemical, fluorescence anisotropy, probe displacement. Insulin-degrading enzyme (Homo sapiens), P14735. purified IDE, FL-6b probe fluorescence polarization; stronger effect = lower value. z-score at 20 µM. 17,000 tested, 6.3% active;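 active means z-score of -3 or lower, meaning strong loss of probe binding signal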;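 further: His-tagged human IDE residues 42-1019 made in E. coli with 30 nM FL-6b probe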
* = called active by the depositor; ! = not confirmed by another sample. Many of the other results were omitted from the sample, so hits are more common in it than they were.

SMILES	IDE exosite FP
COc1ccccc1-c1ccccc1[C@H]1[C@@H](CO)N(C(=O)CN(C)C)[C@H]1C#N	0.75
O=C(c1ccccn1)N1CC[C@@H]2[C@@H](CO)Nc3ccc(C#Cc4cccnc4)cc3[C@@H]21	3
CN1CCCCN2[C@H](CO)[C@H](c3ccc(C#CC4(O)CCCC4)cc3)[C@H]2C1	3.5
OC[C@@H]1[C@H](c2ccc(-c3ccccc3)cc2)[C@@H]2CN(CCC(F)(F)F)CCCCN12	3.5
O=C(C1CCOCC1)N1CC(=O)N2[C@@H](CO)[C@H](c3ccc(/C=C/c4ccccc4)cc3)[C@@H]2C1	-4.5*
CN(C)C(=O)c1cccc(-c2ccc([C@@H]3[C@@H](CO)N4C(=O)CN(C(=O)C5CC5)C[C@H]34)cc2)c1	2.2
CC(=O)NC[C@H]1[C@H](c2ccc(-c3ccccc3F)cc2)[C@H](CO)N1C(=O)C1CC1	-2.2
O=C(C1CCC1)N1CCCCN2[C@H](C1)[C@@H](c1ccc(C#CC3(O)CCCC3)cc1)[C@@H]2CO	-1.1
Cc1ccccc1-c1ccc(C2[C@H]3CNC[C@@H]2N3S(=O)(=O)c2cccc(F)c2)cc1 (stereo partly drawn)	-3.4*!
N#C[C@H]1[C@@H](c2ccc(C3=CCCC3)cc2)[C@@H](CO)N1C(=O)Nc1ccccc1F	2.4
CCC(=O)N1[C@H](CO)[C@H](c2ccc(-c3cncnc3)cc2)[C@@H]1CN(C)C(C)=O	-0.16
O=C(c1cccnc1)N1CC(=O)N2[C@H](CO)[C@H](c3ccc(/C=C/c4ccccc4)cc3)[C@H]2C1	-16*
CCC(=O)N1CCCCN2[C@@H](CO)[C@@H](c3ccc(/C=C/c4ccccc4)cc3)[C@@H]2C1	-1.4
CC(=O)N1CC(=O)N2[C@H](C1)[C@H](c1ccc(C#Cc3cccnc3)cc1)[C@@H]2CO	-0.76
CC(C)C#Cc1ccc([C@@H]2[C@@H](CO)N3C(=O)CN(C(=O)c4ccccn4)C[C@H]23)cc1	2.7
COc1ccc(C#Cc2ccc([C@@H]3[C@H](CO)N4C(=O)CN(C(=O)C5CCOCC5)C[C@@H]34)cc2)cc1	3.3
O=C(C1CC1)N1CC(=O)N2[C@@H](CO)[C@@H](c3ccc(C#CCc4ccccc4)cc3)[C@@H]2C1	-3.3*
N#C[C@H]1[C@@H](c2ccc(C3=CCCCC3)cc2)[C@H](CO)N1C(=O)Cc1ccncc1	6.7
COc1ccc2c3c([nH]c2c1)[C@H](CO)N(Cc1ccncc1)CC31CCN(CC2CCOCC2)CC1	-1.2
COc1ccc2c3c([nH]c2c1)[C@@H](CO)N(C(=O)C1CCOCC1)CC31CN(C(=O)NC(C)C)C1	0.73
FC(F)(F)c1cccc(CN2[C@@H]3CNC[C@H]2[C@@H]3c2ccc(-c3cccnc3)cc2)c1	-0.87
O=C(Cc1ccccc1)N1CC(=O)N2[C@H](CO)[C@H](c3ccc(-c4cccc(F)c4)cc3)[C@@H]2C1	0.84
COc1cc(CN2[C@@H]3CNC[C@H]2C3c2ccc(-c3ccc(C#N)cc3)cc2)cc(OC)c1 (stereo partly drawn)	0.45
O=C(C1CCC1)N1C[C@H]2[C@@H](c3ccccc31)[C@@H](CO)N2C(=O)Nc1cccc(F)c1	2.8
OC[C@@H]1[C@@H](c2ccc(C#Cc3ccccc3F)cc2)[C@H]2CN(CC3CCOCC3)CCCCN12	2.2
SMILES	IDE exosite FP
C/C=C/c1ccc([C@@H]2[C@H](CO)N3CCCCN(C(=O)CN(C)C)C[C@@H]23)cc1	3.9
COc1ccccc1NC(=O)N1C[C@@H](O)COC[C@@H]2O[C@H](CC(=O)N3CCC(Cc4ccccc4)CC3)CC[C@H]21	1.2
Cc1cccc(-c2ccc([C@H]3[C@H]4CN(C(=O)c5ccncc5)CCCCN4[C@H]3CO)cc2)c1	-3*
OC[C@@H]1[C@@H](c2ccc(C#Cc3ccccc3)cc2)[C@H]2CN(CC3CCOCC3)CCCCN12	1.5
COc1ccc(C#Cc2ccc([C@H]3[C@@H](CO)N4CCCCN(S(=O)(=O)c5ccccc5)C[C@@H]34)cc2)cc1	2.3
O=C(Nc1ccccc1)N1CCCCN2[C@H](CO)[C@H](c3ccc(C#Cc4ccccc4)cc3)[C@@H]2C1	-3.4*
COCC#Cc1ccc([C@H]2[C@@H](CO)N3CCCCN(C(=O)COC)C[C@@H]23)cc1	4.1
Cc1ccccc1-c1ccc([C@H]2[C@@H](CO)N3CCCCN(C(=O)Nc4cccc(F)c4)C[C@@H]23)cc1	-4.4*
COCC#Cc1ccc([C@H]2[C@H]3CN(C(=O)CN4CCOCC4)CC(=O)N3[C@H]2CO)cc1	0.023
CCC(=O)N1CCCCN2[C@H](CO)[C@H](c3ccc(C#Cc4ccccc4F)cc3)[C@H]2C1	-1.1
COc1ccc2c3c([nH]c2c1)[C@H](CO)N(C(C)=O)CC31CCN(Cc2cc(-c3ccccc3)on2)CC1	0.16
CC(C)C#Cc1ccc([C@H]2[C@H]3CN(C(=O)c4ccc(F)cc4)CCCCN3[C@H]2CO)cc1	2.6
CC(C)C#Cc1ccc([C@@H]2[C@@H](CO)N3C(=O)CN(S(=O)(=O)c4ccccc4)C[C@@H]23)cc1	0.01
O=C(C[C@@H]1CC[C@@H]2[C@H](COC[C@@H](O)CN2Cc2cccc(Cl)c2)O1)NCc1cccc(F)c1	0.46
CN1CCCCN2[C@H](CO)[C@H](c3ccc(C#Cc4ccccc4F)cc3)[C@@H]2C1	-5.5*
N#C[C@H]1[C@H](c2ccc(-c3cccc(F)c3)cc2)[C@H](CO)N1C(=O)NC1CCCC1	-2.6
O=C(c1ccc(F)cc1)N1CCCCN2[C@H](C1)[C@H](c1ccc(/C=C/c3ccccc3)cc1)[C@@H]2CO	5.3
O=C(C[C@@H]1CC[C@H]2NC[C@H](O)COC[C@@H]2O1)NCc1ccc2c(c1)OCO2	-0.94
O=C(Nc1cc(F)ccc1F)N1CCCCN2[C@H](CO)[C@@H](c3ccc(-c4ccccc4)cc3)[C@@H]2C1	3.2
O=C(C1CCC1)N1CC(=O)N2[C@H](C1)[C@@H](c1ccc(Br)cc1)[C@@H]2CO	0.91
O=C(Cc1ccccn1)N1CC(=O)N2[C@H](C1)[C@@H](c1ccc(-c3ccc(F)cc3)cc1)[C@@H]2CO	1.9
C/C=C/c1ccc([C@H]2[C@H](CO)N3C(=O)CN(C(=O)c4ccc(F)cc4)C[C@@H]23)cc1	2.4
C/C=C/c1ccc([C@H]2[C@@H](CO)N(C(C)=O)[C@@H]2CN(CCC)C(C)=O)cc1	1.9
Cc1cccc(S(=O)(=O)N2CCCCN3[C@@H](CO)[C@@H](c4ccc(C#C[C@@H](C)O)cc4)[C@@H]3C2)c1	1.2
CN1[C@@H]2c3ccc(-c4ccncc4)c(=O)n3C[C@H]1[C@H](CO)[C@H]2C(=O)N1CCC(Cc2ccccc2)CC1	-0.36
SMILES	IDE exosite FP
COCC(=O)N1CC(=O)N2[C@@H](CO)[C@H](c3ccc(-c4ccccc4)cc3)[C@@H]2C1	-0.89
C/C=C/c1ccc([C@H]2[C@@H](CO)N(C(C)=O)[C@H]2CN(CCOC)C(C)=O)cc1	0.2
COCC(=O)N1[C@@H](C#N)[C@@H](c2ccccc2-c2ccc(C)cc2)[C@@H]1CO	0.91
O=C1CN(Cc2ccc(F)cc2)C[C@H]2[C@@H](c3ccc(-c4ccccc4F)cc3)[C@H](CO)N12	-1.2
C/C=C/c1ccc([C@H]2[C@@H](CO)N(Cc3ccc(F)cc3)[C@H]2CNC(C)=O)cc1	4.3
Cc1ccccc1S(=O)(=O)N1CC(=O)N2[C@H](C1)[C@@H](c1ccc(C#CCC3CCCC3)cc1)[C@@H]2CO	1.1
O=C(Nc1ccccc1F)N1CCCCN2[C@H](CO)[C@H](c3ccc(C4=CCCC4)cc3)[C@H]2C1	2.1
